Assay results as given in PubChem BioAssay (NCI).
About 79,000 compounds went through this panel and 15% of them were active in at least one assay; those are over-represented in the sample as a whole. A number with no mark means an inactive call. Activity calls are given as the source filed them. Rule as the data show it: active = growth inhibition above about 70%; inactive = the rest.

Assays:
[1] = NCI Yeast Anticancer Drug Screen. Data for the rad50 strain (AID 155);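 also: 0% = growth of vehicle-only cultures of the same strain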; details: S. cerevisiae rad50 strain growth inhibition, hits give high values
Method in brief: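 Vehicle-treated cultures provide the reference for the growth inhibition reported for compound-exposed, repair-deficient yeast.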

[2] = NCI Yeast Anticancer Drug Screen. Data for the mec2-1 strain (AID 157); details: S. cerevisiae mec2-1 strain, hits give high values
Method in brief: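 Cells of the genetically defined mec2-1 yeast strain are incubated with test compound. Inhibition of growth is calculated against vehicle-treated controls.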

[3] = NCI Yeast Anticancer Drug Screen. Data for the sgs1 mgt1 strain (AID 161);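 also: 0% = growth of cultures given vehicle only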; details: S. cerevisiae sgs1 mgt1 strain, hits give high values
Method in brief: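 Mutant yeast exposed to compound; growth scored against vehicle-only wells.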

[4] = NCI Yeast Anticancer Drug Screen. Data for the cln2 rad14 strain (AID 165);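 also: 0% = growth equal to vehicle treated cultures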; details: S. cerevisiae cln2 rad14 strain, hits give high values
Method in brief: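 The screen exposed genetically defined yeast (cln2 rad14) to test compounds and scored growth inhibition relative to vehicle-treated controls.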

[5] = NCI Yeast Anticancer Drug Screen. Data for the bub3 strain (AID 167); details: S. cerevisiae bub3 mutant strain, hits give high values
Method in brief: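 Mutant yeast screening strain plus compound; vehicle-treated cultures serve as the 0% inhibition reference.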

[6] = NCI Yeast Anticancer Drug Screen. Data for the mlh1 rad18 strain (AID 175); details: S. cerevisiae mlh1 rad18 strain growth inhibition, hits give high values
Method in brief: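 Compound-treated yeast growth, normalised to vehicle controls. Strain bears defined DNA repair mutations.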

[7] = at 5.0 µM (retest, dose inferred, filed as 0.5)
[8] = at 50.0 µM (retest, dose inferred, filed as 5.0)

Row | SMILES | growth inhibition [1, 7] | growth inhibition [1, 8] | growth inhibition ([1]; at 50.0 µM) | growth inhibition [2, 7] | growth inhibition [2, 8] | growth inhibition ([2]; at 50.0 µM) | growth inhibition [3, 7] | growth inhibition [3, 8] | growth inhibition ([3]; at 50.0 µM) | growth inhibition [4, 7] | growth inhibition [4, 8] | growth inhibition ([4]; at 50.0 µM) | growth inhibition [5, 7] | growth inhibition [5, 8] | growth inhibition ([5]; at 50.0 µM) | growth inhibition [6, 7] | growth inhibition [6, 8] | growth inhibition ([6]; at 50.0 µM)
1 | CC(=O)Oc1ccc(C23CC4CC(CC(C4)C2)C3)cc1 | -2% | 98% (active) | 98.8% (active) | -2% | 99% (active) | 98.5% (active) | 16% | 99% (active) | 98.6% (active) | -36% | 99% (active) | 96.6% (active) | 25% | 108% (active) | 98.8% (active) | 10% | 99% (active) | 98.3% (active)
2 | COc1ccc2nc3cccc([N+](=O)[O-])c3c(NCCN(C)C)c2c1 | 86% (active) | 95% (active) | 80% (active) | 95% (active) | 98% (active) | 88.5% (active) | 87% (active) | 74% (active) | 84.5% (active) | 92% (active) | 97% (active) | 83% (active) | 36% | 96% (active) | 82.2% (active) | 92% (active) | 97% (active) | 79.6% (active)
3 | CCCCCCCCCCCCNc1ccccn1 | -3% | 98% (active) | 18.4% | 25% | 99% (active) | 21.2% | 42% | 99% (active) | 69.8% | 6% | 99% (active) | 56% | 29% | 99% (active) | 48% | 37% | 99% (active) | 80.8% (active)
4 | COC(=O)[C@]1(C)CCC[C@]2(C)c3ccc(C(C)C)cc3C(=O)C[C@@H]12 | 5% | 87% (active) | 95.9% (active) | 4% | 90% (active) | 99% (active) | 1% | 93% (active) | 96.2% (active) | 4% | 82% (active) | 89.5% (active) | 6% | 88% (active) | 97.7% (active) | -9% | 73% (active) | 94.5% (active)
5 | CN(CCCN(CCO)CCO)C1CC(C)(C)N(O)C(C)(C)C1 | 16% | -4% | -4.5% | -1% | 3% | -9.7% | 7% | 10% | -3.5% | -2% | 5% | 14.7% | -3% | 2% | -8.9% | 1% | 9% | 7.2%
6 | CCOc1c(N=Nc2ccc(Cl)cc2)c(-c2ccccc2)nn1C(=S)S | 4% | 91% (active) | 95.3% (active) | 2% | 89% (active) | 95.6% (active) | 8% | 92% (active) | 92% (active) | 5% | 92% (active) | 91.5% (active) | 0% | 94% (active) | 92.8% (active) | 2% | 91% (active) | 94.4% (active)
7 | CCOC(=O)C(Cl)C(Cl)C(=O)OCC (stereo not given) | 12% | 98% (active) | 98.8% (active) | 6% | 98% (active) | 99% (active) | 2% | 99% (active) | 99.5% (active) | 6% | 98% (active) | 98.4% (active) | 22% | 98% (active) | 99% (active) | 12% | 99% (active) | 99% (active)
8 | Ic1[nH]c(I)c(I)c1I | 13% | 97% (active) | 95.2% (active) | 16% | 98% (active) | 95% (active) | 10% | 95% (active) | 97% (active) | -2% | 96% (active) | 94.3% (active) | 14% | 98% (active) | 96.7% (active) | 11% | 95% (active) | 92.7% (active)
9 | Clc1cc[c]([Sn]([Cl])([O][Sn]([Cl])([c]2ccc(Cl)cc2)[c]2ccc(Cl)cc2)[c]2ccc(Cl)cc2)cc1 | 89% (active) | 97% (active) | 86.5% (active) | 95% (active) | 98% (active) | 88.5% (active) | 96% (active) | 97% (active) | 87.6% (active) | 42% | 98% (active) | 81.5% (active) | 97% (active) | 98% (active) | 87% (active) | 90% (active) | 95% (active) | 92.7% (active)
10 | O=C1C(=Cc2ccccc2O)N=C(c2ccccc2)N1n1c(-c2ccccc2)nc2ccccc2c1=O | 5% | 31% | 58% | -3% | 22% | 49.2% | 0% | 24% | 75.7% (active) | 8% | 33% | 50.3% | -13% | 45% | 80.2% (active) | 11% | 39% | 73.3% (active)
